# Test results: paper PMC7862700, “An all-to-all approach to the identification of sequence-specific readers for epigenetic DNA modifications on cytosine”
# Experiments:
# Experiment in all cases: DAPPL (digital affinity profiling via proximity ligation, sequencing); 10 mM Tris-HCl pH 7.5, 50 mM NaCl, 1 mM DTT, 4% glycerol, room temperature, 30 min; GST-TFs on glutathione beads, 16-mer random dsDNA library, 0.1% formaldehyde crosslink after washing; high values mean tight binding
# FLI1 = target: T1, FLI1 (Homo sapiens, UniProt Q01543 1-452); conditions: protein: recombinant; tags: N-terminal GST; dsDNA, one strand shown
# T1 sequence: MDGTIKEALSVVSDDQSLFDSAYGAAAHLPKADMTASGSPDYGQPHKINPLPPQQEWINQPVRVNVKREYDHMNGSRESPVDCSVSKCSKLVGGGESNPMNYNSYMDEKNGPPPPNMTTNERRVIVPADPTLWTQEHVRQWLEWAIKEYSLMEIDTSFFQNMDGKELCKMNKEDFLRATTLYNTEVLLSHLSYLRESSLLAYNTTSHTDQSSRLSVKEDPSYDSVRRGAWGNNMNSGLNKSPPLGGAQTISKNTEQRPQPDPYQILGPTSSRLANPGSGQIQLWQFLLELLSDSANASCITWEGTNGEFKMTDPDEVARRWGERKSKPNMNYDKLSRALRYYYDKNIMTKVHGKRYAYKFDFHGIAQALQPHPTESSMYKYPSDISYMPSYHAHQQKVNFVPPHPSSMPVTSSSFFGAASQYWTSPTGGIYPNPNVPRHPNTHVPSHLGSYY
# In short: (§1)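 Human transcription factors fused to GST were expressed in yeast, captured on glutathione beads, given DNA barcodes and pooled with a GST-only negative control. Pools were incubated with 200 nmole of a 16-mer random double-stranded DNA library in Tris/NaCl/DTT/glycerol buffer at room temperature for 30 min. They were then washed, crosslinked with 0.1% formaldehyde, proximity-ligated (BsaI/T4 ligase, 1 h, 37 °C), PCR-amplified and sequenced on an Illumina NextSeq500. Binding signal is each 6-mer's read frequency for a factor divided by its frequency for the GST control.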
# ELK1 = target: T2, ELK1 (Homo sapiens, UniProt P19419 1-428); conditions: protein: recombinant; tags: N-terminal GST; dsDNA, one strand shown
# T2 sequence: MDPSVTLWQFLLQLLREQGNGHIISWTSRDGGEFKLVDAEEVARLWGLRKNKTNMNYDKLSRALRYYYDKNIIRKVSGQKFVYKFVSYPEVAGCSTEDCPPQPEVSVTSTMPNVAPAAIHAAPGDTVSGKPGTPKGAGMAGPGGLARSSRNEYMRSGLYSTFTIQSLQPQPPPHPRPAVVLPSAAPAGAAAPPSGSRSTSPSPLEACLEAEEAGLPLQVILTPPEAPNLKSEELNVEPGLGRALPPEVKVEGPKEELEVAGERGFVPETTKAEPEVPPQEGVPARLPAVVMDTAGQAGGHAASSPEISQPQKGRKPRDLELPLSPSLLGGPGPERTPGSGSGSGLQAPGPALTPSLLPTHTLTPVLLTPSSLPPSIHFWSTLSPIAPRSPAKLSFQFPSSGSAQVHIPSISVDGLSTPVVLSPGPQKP
# In short: as §1
# GABPA = target: T3, GABPA (Homo sapiens, UniProt Q06546 1-454); conditions: protein: recombinant; tags: N-terminal GST; dsDNA, one strand shown
# T3 sequence: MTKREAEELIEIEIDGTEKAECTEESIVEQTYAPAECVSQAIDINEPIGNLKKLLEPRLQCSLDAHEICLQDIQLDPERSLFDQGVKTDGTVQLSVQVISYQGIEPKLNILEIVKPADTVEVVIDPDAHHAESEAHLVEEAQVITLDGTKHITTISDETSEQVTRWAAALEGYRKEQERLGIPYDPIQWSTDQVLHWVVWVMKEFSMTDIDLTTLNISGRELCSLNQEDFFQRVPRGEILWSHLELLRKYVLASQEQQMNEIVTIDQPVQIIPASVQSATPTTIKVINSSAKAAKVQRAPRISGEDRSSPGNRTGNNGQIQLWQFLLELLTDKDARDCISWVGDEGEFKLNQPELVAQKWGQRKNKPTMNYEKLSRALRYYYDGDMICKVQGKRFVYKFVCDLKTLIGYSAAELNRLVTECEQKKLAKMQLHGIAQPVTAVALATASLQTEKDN
# In short: as §1
# ERG = target: T4, ERG (Homo sapiens, UniProt P11308 1-479); conditions: protein: recombinant; tags: N-terminal GST; dsDNA, one strand shown
# T4 sequence: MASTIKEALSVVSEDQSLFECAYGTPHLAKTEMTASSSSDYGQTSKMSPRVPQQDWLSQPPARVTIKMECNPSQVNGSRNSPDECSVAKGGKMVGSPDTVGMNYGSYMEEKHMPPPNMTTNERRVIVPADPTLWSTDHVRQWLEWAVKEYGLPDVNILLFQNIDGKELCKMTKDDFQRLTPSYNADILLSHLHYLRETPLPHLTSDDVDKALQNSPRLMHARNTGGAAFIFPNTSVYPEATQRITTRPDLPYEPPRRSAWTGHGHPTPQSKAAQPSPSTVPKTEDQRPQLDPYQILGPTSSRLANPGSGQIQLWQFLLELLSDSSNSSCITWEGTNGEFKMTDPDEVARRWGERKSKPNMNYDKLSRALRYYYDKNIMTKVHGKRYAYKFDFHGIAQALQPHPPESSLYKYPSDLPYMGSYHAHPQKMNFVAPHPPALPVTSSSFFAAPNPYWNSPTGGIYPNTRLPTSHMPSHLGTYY
# In short: as §1
# ELF1 = ELF1 (Homo sapiens, UniProt P32519 1-619); conditions: protein: recombinant; tags: N-terminal GST; dsDNA, one strand shown
# In short: as §1
# EHF = target: T5, EHF (Homo sapiens, UniProt Q9NZC4 1-300); conditions: protein: recombinant; tags: N-terminal GST; dsDNA, one strand shown
# T5 sequence: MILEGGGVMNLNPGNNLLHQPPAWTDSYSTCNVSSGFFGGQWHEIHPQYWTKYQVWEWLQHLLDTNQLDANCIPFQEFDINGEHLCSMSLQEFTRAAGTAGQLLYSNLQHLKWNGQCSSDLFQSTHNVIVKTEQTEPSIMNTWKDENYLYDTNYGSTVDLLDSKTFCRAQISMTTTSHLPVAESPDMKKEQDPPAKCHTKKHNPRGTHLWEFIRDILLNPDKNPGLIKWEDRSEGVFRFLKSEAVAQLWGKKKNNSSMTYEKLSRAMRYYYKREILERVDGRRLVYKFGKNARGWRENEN
# In short: as §1
# SPI1 = SPI1 (Homo sapiens, UniProt P17947 1-270); conditions: protein: recombinant; tags: N-terminal GST; dsDNA, one strand shown
# In short: as §1
# SPIB = SPIB (Homo sapiens, UniProt Q01892 1-262); conditions: protein: recombinant; tags: N-terminal GST; dsDNA, one strand shown
# In short: as §1
# ELK3 = target: T6, ELK3 (Homo sapiens, UniProt P41970 1-407); conditions: protein: recombinant; tags: N-terminal GST; dsDNA, one strand shown
# T6 sequence: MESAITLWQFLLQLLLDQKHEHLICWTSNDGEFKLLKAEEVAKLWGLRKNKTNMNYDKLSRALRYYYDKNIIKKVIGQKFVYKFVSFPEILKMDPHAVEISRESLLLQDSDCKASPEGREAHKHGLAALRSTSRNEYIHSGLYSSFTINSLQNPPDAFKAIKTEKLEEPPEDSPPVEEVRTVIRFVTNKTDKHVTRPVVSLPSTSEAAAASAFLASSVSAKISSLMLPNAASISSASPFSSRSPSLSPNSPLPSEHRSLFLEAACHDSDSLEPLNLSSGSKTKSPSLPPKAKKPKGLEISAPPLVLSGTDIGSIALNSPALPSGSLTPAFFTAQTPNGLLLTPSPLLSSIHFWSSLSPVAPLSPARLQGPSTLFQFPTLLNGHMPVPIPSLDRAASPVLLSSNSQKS
# In short: as §1
# FEV = target: T7, FEV (Homo sapiens, UniProt Q99581 1-238); conditions: protein: recombinant; tags: N-terminal GST; dsDNA, one strand shown
# T7 sequence: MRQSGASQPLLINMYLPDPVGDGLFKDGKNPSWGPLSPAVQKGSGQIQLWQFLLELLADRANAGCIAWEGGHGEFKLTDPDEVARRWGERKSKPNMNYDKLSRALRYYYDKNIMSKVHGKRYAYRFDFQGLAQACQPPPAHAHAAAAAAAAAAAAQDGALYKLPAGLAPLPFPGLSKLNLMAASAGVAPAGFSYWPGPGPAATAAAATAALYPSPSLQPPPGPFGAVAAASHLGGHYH
# In short: as §1
# ETV5 = ETV5 (Homo sapiens, UniProt P41161 1-510); conditions: protein: recombinant; tags: N-terminal GST; dsDNA, one strand shown
# In short: as §1
# HSF1 = HSF1 (Homo sapiens, UniProt Q00613 1-529); conditions: protein: recombinant; tags: N-terminal GST; chain copies: 3; dsDNA, one strand shown
# In short: as §1
# SPIC = target: T8, SPIC (Homo sapiens, UniProt Q8N5J4 1-248); conditions: protein: recombinant; tags: N-terminal GST; dsDNA, one strand shown
# T8 sequence: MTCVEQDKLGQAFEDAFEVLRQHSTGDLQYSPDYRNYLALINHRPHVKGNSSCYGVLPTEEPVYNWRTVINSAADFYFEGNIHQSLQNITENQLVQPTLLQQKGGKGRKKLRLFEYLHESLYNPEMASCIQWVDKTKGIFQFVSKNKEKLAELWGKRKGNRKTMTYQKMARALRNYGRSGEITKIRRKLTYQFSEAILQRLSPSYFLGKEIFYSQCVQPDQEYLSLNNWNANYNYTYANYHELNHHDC
# In short: as §1
# ELF4 = ELF4 (Homo sapiens, UniProt Q99607 1-663); conditions: protein: recombinant; tags: N-terminal GST; dsDNA, one strand shown
# In short: as §1
# ELK4 = target: T9, ELK4 (Homo sapiens, UniProt P28324-2 1-405); conditions: protein: recombinant; tags: N-terminal GST; dsDNA, one strand shown
# T9 sequence: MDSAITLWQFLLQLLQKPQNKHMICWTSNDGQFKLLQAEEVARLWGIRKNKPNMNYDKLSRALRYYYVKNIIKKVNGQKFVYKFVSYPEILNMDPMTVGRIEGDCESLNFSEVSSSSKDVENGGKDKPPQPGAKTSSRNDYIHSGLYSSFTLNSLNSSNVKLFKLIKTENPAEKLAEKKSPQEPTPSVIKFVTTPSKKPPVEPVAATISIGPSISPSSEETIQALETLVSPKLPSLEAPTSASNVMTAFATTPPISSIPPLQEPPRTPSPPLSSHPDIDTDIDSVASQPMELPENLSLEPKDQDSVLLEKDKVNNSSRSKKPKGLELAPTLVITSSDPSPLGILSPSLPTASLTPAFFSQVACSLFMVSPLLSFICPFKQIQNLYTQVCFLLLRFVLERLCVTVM
# In short: as §1
# ETV2 = target: T10, ETV2 (Homo sapiens, UniProt O00321 1-342); conditions: protein: recombinant; tags: N-terminal GST; dsDNA, one strand shown
# T10 sequence: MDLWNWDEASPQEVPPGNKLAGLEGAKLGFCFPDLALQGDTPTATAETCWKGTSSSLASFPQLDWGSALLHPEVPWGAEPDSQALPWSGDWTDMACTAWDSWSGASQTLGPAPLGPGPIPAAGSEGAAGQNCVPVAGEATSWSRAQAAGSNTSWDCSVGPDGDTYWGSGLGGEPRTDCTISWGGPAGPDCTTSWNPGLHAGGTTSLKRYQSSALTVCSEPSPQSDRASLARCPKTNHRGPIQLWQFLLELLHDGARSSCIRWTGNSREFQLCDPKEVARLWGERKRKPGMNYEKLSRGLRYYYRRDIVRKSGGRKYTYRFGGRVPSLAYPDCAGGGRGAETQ
# In short: as §1
# ELF3 = target: T11, ELF3 (Homo sapiens, UniProt P78545 1-371); conditions: protein: recombinant; tags: N-terminal GST; dsDNA, one strand shown
# T11 sequence: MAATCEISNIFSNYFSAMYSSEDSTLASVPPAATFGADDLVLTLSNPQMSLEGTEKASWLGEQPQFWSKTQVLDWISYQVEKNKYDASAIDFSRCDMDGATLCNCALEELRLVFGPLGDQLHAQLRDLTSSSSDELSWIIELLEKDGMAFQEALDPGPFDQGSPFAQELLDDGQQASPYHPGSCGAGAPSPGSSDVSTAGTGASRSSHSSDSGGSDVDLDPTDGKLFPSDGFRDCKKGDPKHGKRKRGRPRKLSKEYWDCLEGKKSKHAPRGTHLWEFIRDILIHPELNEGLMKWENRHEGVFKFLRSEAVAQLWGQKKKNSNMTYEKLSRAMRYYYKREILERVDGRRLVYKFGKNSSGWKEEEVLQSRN
# In short: as §1
# CRX = CRX (Homo sapiens, UniProt O43186 1-299); conditions: protein: recombinant; tags: N-terminal GST; dsDNA, one strand shown
# In short: as §1
# ETV1 = ETV1 (Homo sapiens, UniProt P50549 1-477); conditions: protein: recombinant; tags: N-terminal GST; dsDNA, one strand shown
# In short: as §1
# Sequence of ETV5 (P41161 whole entry): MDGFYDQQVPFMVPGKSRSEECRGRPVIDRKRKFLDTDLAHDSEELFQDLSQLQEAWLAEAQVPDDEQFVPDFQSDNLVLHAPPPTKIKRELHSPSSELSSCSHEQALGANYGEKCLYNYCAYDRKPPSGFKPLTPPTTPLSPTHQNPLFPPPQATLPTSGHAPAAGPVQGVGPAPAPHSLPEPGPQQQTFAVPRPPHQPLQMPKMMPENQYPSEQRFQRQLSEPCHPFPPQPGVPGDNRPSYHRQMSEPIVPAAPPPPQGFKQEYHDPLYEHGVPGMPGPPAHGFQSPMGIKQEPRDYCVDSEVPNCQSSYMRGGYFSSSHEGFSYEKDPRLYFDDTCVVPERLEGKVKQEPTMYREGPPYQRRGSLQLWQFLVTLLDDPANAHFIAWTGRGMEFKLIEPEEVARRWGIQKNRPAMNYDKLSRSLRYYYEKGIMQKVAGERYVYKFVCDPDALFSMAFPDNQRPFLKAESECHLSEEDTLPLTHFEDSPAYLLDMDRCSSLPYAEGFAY
# Sequence of CRX (O43186 whole entry): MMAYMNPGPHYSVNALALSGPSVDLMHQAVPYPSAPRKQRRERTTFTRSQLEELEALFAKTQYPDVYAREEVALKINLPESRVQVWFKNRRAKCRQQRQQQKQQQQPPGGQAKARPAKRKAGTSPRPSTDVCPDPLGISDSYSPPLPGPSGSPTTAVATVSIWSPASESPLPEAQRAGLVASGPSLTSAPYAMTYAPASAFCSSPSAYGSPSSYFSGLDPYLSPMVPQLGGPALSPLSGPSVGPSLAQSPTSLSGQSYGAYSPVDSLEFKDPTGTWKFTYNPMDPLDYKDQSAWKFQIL
# Sequence of ELF1 (P32519 whole entry): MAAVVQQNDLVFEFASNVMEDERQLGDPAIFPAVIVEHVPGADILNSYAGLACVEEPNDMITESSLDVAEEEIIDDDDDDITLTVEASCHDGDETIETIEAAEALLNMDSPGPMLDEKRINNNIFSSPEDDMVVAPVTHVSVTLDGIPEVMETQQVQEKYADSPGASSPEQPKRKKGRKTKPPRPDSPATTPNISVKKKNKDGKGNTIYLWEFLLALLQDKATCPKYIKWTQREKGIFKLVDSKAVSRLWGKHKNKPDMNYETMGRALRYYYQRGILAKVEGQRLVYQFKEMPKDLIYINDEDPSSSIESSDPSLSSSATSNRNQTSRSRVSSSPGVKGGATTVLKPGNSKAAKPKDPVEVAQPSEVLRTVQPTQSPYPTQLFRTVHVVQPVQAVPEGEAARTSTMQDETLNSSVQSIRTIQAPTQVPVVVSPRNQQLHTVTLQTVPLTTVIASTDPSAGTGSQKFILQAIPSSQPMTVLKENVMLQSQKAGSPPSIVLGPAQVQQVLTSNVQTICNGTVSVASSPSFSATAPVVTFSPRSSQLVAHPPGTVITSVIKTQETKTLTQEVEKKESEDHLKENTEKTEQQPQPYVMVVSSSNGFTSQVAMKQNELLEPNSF
# Sequence of ELF4 (Q99607 whole entry): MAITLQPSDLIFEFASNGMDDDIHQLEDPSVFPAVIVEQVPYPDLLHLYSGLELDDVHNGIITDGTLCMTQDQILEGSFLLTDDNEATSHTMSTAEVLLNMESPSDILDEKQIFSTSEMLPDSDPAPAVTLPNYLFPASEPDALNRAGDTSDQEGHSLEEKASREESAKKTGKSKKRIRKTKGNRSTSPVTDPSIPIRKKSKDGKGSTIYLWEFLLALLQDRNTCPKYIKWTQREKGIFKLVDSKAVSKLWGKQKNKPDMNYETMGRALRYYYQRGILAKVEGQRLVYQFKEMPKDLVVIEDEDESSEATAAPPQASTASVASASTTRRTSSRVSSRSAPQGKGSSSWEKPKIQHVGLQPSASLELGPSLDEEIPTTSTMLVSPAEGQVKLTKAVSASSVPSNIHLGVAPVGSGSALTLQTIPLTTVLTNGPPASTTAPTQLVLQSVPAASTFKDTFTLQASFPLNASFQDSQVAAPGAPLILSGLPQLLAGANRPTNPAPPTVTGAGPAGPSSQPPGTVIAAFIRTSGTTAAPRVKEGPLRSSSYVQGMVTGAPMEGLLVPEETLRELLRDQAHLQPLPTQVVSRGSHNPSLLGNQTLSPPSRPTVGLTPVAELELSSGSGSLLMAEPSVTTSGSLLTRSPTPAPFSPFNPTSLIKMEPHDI
# Sequence of SPIB (Q01892 whole entry): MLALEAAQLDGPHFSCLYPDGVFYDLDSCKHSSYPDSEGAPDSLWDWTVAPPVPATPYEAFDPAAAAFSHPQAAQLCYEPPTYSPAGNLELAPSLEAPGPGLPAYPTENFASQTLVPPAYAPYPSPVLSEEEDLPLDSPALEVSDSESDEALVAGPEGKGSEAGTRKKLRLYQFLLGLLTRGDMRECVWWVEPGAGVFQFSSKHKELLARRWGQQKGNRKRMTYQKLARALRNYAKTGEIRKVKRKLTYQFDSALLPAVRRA
# Sequence of ETV1 (P50549 whole entry): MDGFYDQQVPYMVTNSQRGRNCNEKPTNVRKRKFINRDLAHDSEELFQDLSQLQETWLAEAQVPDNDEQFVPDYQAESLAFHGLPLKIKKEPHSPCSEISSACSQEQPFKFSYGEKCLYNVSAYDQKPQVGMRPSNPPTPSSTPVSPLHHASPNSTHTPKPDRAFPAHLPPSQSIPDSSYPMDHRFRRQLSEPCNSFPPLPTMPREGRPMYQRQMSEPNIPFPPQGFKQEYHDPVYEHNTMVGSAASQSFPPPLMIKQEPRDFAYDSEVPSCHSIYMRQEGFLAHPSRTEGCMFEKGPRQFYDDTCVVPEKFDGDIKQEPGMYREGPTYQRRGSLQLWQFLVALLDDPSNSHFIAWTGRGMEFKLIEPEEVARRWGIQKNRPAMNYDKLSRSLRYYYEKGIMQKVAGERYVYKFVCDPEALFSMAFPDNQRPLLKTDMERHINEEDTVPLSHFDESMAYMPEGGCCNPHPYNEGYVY
# Sequence of HSF1 (Q00613 whole entry): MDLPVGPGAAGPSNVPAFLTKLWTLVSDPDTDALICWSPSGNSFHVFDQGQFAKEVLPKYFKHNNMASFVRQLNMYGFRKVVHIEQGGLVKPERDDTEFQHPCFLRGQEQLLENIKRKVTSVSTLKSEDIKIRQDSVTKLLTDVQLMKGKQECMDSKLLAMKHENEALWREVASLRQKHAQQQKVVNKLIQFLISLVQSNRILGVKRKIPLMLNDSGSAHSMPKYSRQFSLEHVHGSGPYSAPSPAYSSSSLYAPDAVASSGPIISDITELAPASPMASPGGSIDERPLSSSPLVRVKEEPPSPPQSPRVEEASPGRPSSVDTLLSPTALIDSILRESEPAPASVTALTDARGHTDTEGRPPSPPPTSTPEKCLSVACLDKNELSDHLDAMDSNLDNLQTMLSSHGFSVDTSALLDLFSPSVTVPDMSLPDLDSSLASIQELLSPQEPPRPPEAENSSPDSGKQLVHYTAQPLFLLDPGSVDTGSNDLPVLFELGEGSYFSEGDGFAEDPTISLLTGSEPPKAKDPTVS
sequence,measurement,setting,value
CCATTT,binding signal,FLI1,"1.25 fold enrichment (6-mer frequency, TF over GST control)"
same,binding signal,ELK1,"1.29 fold enrichment (6-mer frequency, TF over GST control)"
same,binding signal,GABPA,"1.42 fold enrichment (6-mer frequency, TF over GST control)"
same,binding signal,ERG,"1.4 fold enrichment (6-mer frequency, TF over GST control)"
same,binding signal,ELF1,"1.27 fold enrichment (6-mer frequency, TF over GST control)"
same,binding signal,EHF,"1.31 fold enrichment (6-mer frequency, TF over GST control)"
same,binding signal,SPI1,"1.45 fold enrichment (6-mer frequency, TF over GST control)"
same,binding signal,SPIB,"1.37 fold enrichment (6-mer frequency, TF over GST control)"
same,binding signal,ELK3,"1.33 fold enrichment (6-mer frequency, TF over GST control)"
same,binding signal,FEV,"1.5 fold enrichment (6-mer frequency, TF over GST control)"
same,binding signal,ETV5,"1.47 fold enrichment (6-mer frequency, TF over GST control)"
same,binding signal,HSF1,"1.01 fold enrichment (6-mer frequency, TF over GST control)"
same,binding signal,SPIC,"1.42 fold enrichment (6-mer frequency, TF over GST control)"
same,binding signal,ELF4,"1.32 fold enrichment (6-mer frequency, TF over GST control)"
same,binding signal,ELK4,"1.41 fold enrichment (6-mer frequency, TF over GST control)"
same,binding signal,ETV2,"1.38 fold enrichment (6-mer frequency, TF over GST control)"
same,binding signal,ELF3,"1.28 fold enrichment (6-mer frequency, TF over GST control)"
same,binding signal,CRX,"1.01 fold enrichment (6-mer frequency, TF over GST control)"
same,binding signal,ETV1,"1.36 fold enrichment (6-mer frequency, TF over GST control)"
